{
  "source": "PubChem BioAssay (NCATS)",
  "key": {"[1]": {"test": "Cell Viability - BJ (AID 421; calls by dose curve; note: potency is the fitted concentration of half-maximal effect)", "settings": "BJ fibroblast viability, qHTS", "procedure,_shortened": "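Normal human BJ foreskin fibroblasts, 1500/well in complete medium, treated 40 hr at 37 °C. Cellular ATP by CellTiter-Glo luminescence; normalized to DMSO and 100 uM tamoxifen, AC50 from Hill fit.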"}, "[2]": {"test": "Cell Viability - Hek293 (AID 427;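 active = compounds whose dose-response curve shows a full or clear partial loss of cell viability, called from curve shape rather than a numeric limit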;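 note: potency is the fitted concentration of half-maximal effect; cells exposed to compound for 40 hours at 37 °C before reading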)", "settings": "qHTS", "procedure,_shortened": "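HEK293 cells in complete medium were exposed to compound for 40 hr at 37 °C, then cellular ATP was read by CellTiter-Glo luminescence. Data were normalized to DMSO (basal) and 100 uM tamoxifen (100% inhibition), and AC50 came from Hill fits.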"}, "[3]": {"test": "Cell Viability - HepG2 (AID 433; calls by dose curve;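 note: potency is the fitted concentration of half-maximal effect; potency for ATP loss meaning cytotoxicity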)", "settings": "qHTS", "procedure,_shortened": "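Cytotoxicity read as ATP loss (CellTiter-Glo luminescence) after 40 hr compound exposure of HepG2, 1500 cells/well, 37 °C. AC50 by Hill equation; 0% set by DMSO, 100% inhibition by 100 uM tamoxifen.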"}, "[4]": {"test": "Cell Viability - MRC5 (AID 434; calls by dose curve;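 note: potency is the fitted concentration of half-maximal effect; potency reflects cytotoxicity seen as loss of intracellular ATP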)", "settings": "MRC5 lung fibroblast viability, qHTS", "procedure,_shortened": "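ATP luminescence read-out (CellTiter-Glo, 20 min RT) after 40 hr, 37 °C compound exposure of 1500 MRC5 cells/well. Data normalized to DMSO (basal) and 100 uM tamoxifen (100% inhibition); AC50 from standard Hill equation.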"}, "[5]": {"test": "Cell Viability - SK-N-SH (AID 435; calls by dose curve; note: potency is the fitted concentration of half-maximal effect)", "settings": "SK-N-SH neuroblastoma cell viability qHTS", "procedure,_shortened": "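qHTS cytotoxicity: CellTiter-Glo ATP luminescence after 40 h compound exposure of human neuroblastoma SK-N-SH cells at 37 °C. AC50 derived by Hill-equation fitting, with DMSO as basal and 100 uM tamoxifen as full inhibition.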"}, "[6]": {"molecular_target": "Mitogen-activated protein kinase 10 (Mus musculus) (UniProt Q61831)", "test": "JNK3 AlphaScreen Assay (AID 530; active = well fitted curve in either direction with a large enough effect, not every such curve was filed as active;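 note: signal reports phosphorylation of biotinylated GST-cJun 1-79 at Ser73 with 10 µM ATP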)", "procedure,_shortened": "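HepG2 lysate (IL-1b/TNFa pre-activated) + biotin-GST-cJun 1-79 + anti-pSer73 cJun; cpd titration, 15 min RT; ATP 10 uM start; Tris pH 7.6, MgCl2, DTT, vanadate; beads in EDTA buffer; AlphaScreen.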"}, "[7]": {"test": "Cell Viability - N2a (AID 540); note: nearly all actives have a fitted effect of over 45% in size", "settings": "N2a mouse neuroblastoma cell viability; at 92.2 µM (top of the series)", "procedure,_shortened": "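In this qHTS cytotoxicity screen, ATP-dependent luciferase luminescence reports viable N2a cells after a 40 hr compound exposure in complete culture medium. Potencies are AC50 values from standard Hill equation fits.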"}, "[8]": {"test": "Cell Viability - NIH 3T3 (AID 541); note: nearly all actives have a fitted effect of over 25% in size", "settings": "NIH 3T3 cell viability, qHTS; activity change, negative = cytotoxicity: at 92.2 µM (top of the series)", "procedure,_shortened": "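In this cytotoxicity screen, acute toxicity is scored as an ATP drop measured by CellTiter-Glo in NIH 3T3 fibroblasts following a 40 hr, 37 °C incubation with compound.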"}, "[9]": {"test": "Cell Viability - HUV-EC-C (AID 542); note: nearly all actives have a fitted effect of over 35% in size", "procedure,_shortened": "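Concentration-dependent ATP loss in HUV-EC-C cells is the measure. Exposure lasts 40 hr at 37 °C; luminescence follows CellTiter-Glo addition, and Hill fits give AC50.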"}, "[10]": {"test": "Cell Viability - SH-SY5Y (AID 544); note: potency is the fitted concentration of half-maximal effect; nearly all actives have a fitted effect of over 55% in size", "settings": "SH-SY5Y neuroblastoma cell viability; viability change, negative = cytotoxic: at 92.2 µM (top of the series)", "procedure,_shortened": "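Quantitative HTS in SH-SY5Y neuroblastoma cells, 40 hr treatment at 37 °C, ATP content by luciferase luminescence; AC50 from Hill fits.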"}, "[11]": {"test": "Cell Viability - Renal Proximal Tubule (AID 545); note: nearly all actives have a fitted effect of over 40% in size", "settings": "renal proximal tubule cells viability; at 91.7 µM (top of the series), primary cells of rat origin unless noted", "procedure,_shortened": "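Viability taken as intracellular ATP (CellTiter-Glo luminescence) after 40 hr, 37 °C compound treatment of primary proximal tubule cells from rat kidney, 1000 cells/well; Hill-equation fits of qHTS concentration-response data gave AC50.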"}, "[12]": {"test": "Cellular Toxicity (caspase-3) HepG2 (AID 654);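 note: cells exposed to compound for 16 hours before reading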", "procedure,_shortened": "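Concentration-response AC50 values reflect caspase-3/7 induction in HepG2 cells after 16 hours of compound exposure, quantified by luminescence from liberated aminoluciferin and referenced to 100 uM tamoxifen as full stimulation.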"}, "[13]": {"test": "Cellular Toxicity (caspase-3) Jurkat (AID 655);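 note: cells exposed to compound for 16 h at 37 °C before reading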", "settings": "Jurkat caspase-3 activation, luminescence, DMSO = 0%, tamoxifen = 100%; at 92.2 µM (top of the series)", "procedure,_shortened": "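Luminescent Caspase-Glo 3/7 read-out (20 min, room temperature) after 16 h compound treatment at 37 C of 5000 Jurkat cells per well. AC50 derived by Hill-equation fitting, scaled between DMSO basal and 100 uM tamoxifen stimulation.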"}, "[14]": {"test": "Cellular Toxicity (caspase-3) HUV-EC-C (AID 656)", "procedure,_shortened": "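Luminescent Caspase-Glo 3/7 readout after 16 h, 37 °C compound exposure of HUV-EC-C endothelial cells, 1000 per well, complete medium. AC50 derived by Hill fitting, with DMSO as baseline and 100 uM tamoxifen as full activation.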"}, "[15]": {"test": "Cellular Toxicity (caspase-3) SHSY5Y (AID 657)", "procedure,_shortened": "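Luminescent Caspase-Glo 3/7 read-out, 1 hr room temperature, follows 16 hours of compound treatment of SH-SY5Y cells at 37 °C. Normalization: DMSO basal, 10 uM staurosporine as 100%; AC50 values from Hill-equation concentration-response fits.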"}, "[16]": {"test": "Cellular Toxicity (caspase-3) BJ (AID 658)", "procedure,_shortened": "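qHTS, BJ fibroblasts, 1000 cells/well; 5 hr preincubation, 16 hr compound, 37 °C; Caspase-Glo 3/7 reagent, 1 hr RT; luminescence. DMSO = 0%, 10 uM staurosporine = 100%. Hill-equation AC50.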"}, "[17]": {"test": "Cellular Toxicity (caspase-3) MRC-5 (AID 659)", "procedure,_shortened": "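MRC-5 fibroblasts, 1500/well; 16 h cpd, 37 °C; Caspase-Glo 3/7, 1 h RT; lumi read. Norm: DMSO = 0%, 10 uM staurosporine = 100%. Hill-fit AC50 from qHTS conc-response.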"}, "[18]": {"test": "Cellular Toxicity (caspase-3) Mesangial (AID 660)", "procedure,_shortened": "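AC50 values come from Hill-equation fits of caspase 3/7 activation, measured as Caspase-Glo luminescence in human glomerular mesangial cells exposed to compound for 16 h at 37 °C; 100% set by 100 uM tamoxifen.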"}, "[19]": {"test": "Cellular Toxicity (caspase-3) SK-N-SH (AID 661)", "procedure,_shortened": "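Apoptosis readout in SK-N-SH neuroblastoma: Caspase-Glo 3/7 luminescence following 16 hr treatment in complete culture medium. Normalization used DMSO and 10 uM staurosporine controls.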"}, "[20]": {"test": "Cellular Toxicity (caspase-3) H-4-II-E (AID 663)", "procedure,_shortened": "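H-4-II-E rat hepatoma, 1500 cells/well, 5 hr settle at 37 °C; compound 16 hr, 37 °C, complete medium; Caspase-Glo 3/7, 20 min RT; luminescence. DMSO = 0%, 100 uM tamoxifen = 100%; Hill-equation AC50.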"}, "[21]": {"test": "Cellular Toxicity (caspase-3) Hek293 (AID 664)", "procedure,_shortened": "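Apoptosis readout: Caspase-Glo 3/7 signal in human HEK293 cells following 16-hour compound incubation. Responses scaled between DMSO baseline and 100 uM tamoxifen.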"}, "[22]": {"test": "Cellular Toxicity (caspase-3) NIH 3T3 (AID 666)", "procedure,_shortened": "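Activity: caspase-3/7 induction, NIH 3T3 cells, 16 hr treatment at 37°C, luminescent Caspase-Glo detection; AC50 via Hill equation.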"}, "[23]": {"test": "Cellular Toxicity (caspase-3) Renal Proximal Tubule (AID 667)", "settings": "renal proximal tubule cells; at 91.7 µM (top of the series), primary cells freshly taken from rat, solvent-only wells 0%, staurosporine 100% unless noted", "procedure,_shortened": "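Caspase 3/7 activation measured by luminescent aminoluciferin release in primary rat proximal tubule cells after 16 hr compound exposure at 37 °C. AC50 from Hill-fitted concentration-response, scaled between DMSO and 10 uM staurosporine.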"}, "[24]": {"molecular_target": "Cytochrome P450 3A4 (Homo sapiens) (UniProt P08684)", "sequence (P08684 whole entry, looked up)": "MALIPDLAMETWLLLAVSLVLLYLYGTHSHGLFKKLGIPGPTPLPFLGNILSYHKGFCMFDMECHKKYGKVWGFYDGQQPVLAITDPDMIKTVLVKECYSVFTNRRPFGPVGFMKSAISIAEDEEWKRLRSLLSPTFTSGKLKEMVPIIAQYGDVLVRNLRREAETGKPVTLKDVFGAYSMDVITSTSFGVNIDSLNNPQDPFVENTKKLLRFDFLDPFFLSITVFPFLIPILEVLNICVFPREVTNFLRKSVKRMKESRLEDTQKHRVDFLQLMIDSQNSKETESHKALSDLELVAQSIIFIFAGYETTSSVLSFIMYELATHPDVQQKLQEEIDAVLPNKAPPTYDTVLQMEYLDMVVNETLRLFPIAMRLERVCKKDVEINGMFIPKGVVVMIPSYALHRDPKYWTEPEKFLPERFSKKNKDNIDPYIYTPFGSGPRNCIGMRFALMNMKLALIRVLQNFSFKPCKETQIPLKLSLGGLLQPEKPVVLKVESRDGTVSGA", "test": "qHTS Assay for Inhibitors and Substrates of Cytochrome P450 3A4 (AID 884); note: potency is the fitted concentration of half-maximal effect; nearly all actives have a fitted effect of over 50% in size", "procedure,_shortened": "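Luminescent readout of luciferin produced by CYP3A4 (20 nM) dealkylation of Luciferin-PPXE, 25 uM (its KM). NADPH-driven reaction ran 60 min at RT after 10 min compound preincubation; data scaled to 57 uM ketoconazole as 100% inhibition.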"}, "[25]": {"molecular_target": "Cytochrome P450 3A4 (Homo sapiens) (UniProt P08684)", "test": "qHTS Assay for Activators of Cytochrome P450 3A4 (AID 885); note: nearly all actives have a fitted effect of over 65% in size", "procedure,_shortened": "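Human CYP3A4 dealkylates Luciferin-PPXE to luciferin, which luciferase detection converts to light. Substrate was at its KM (25uM), buffer 200mM KPO4, reaction 60 min at RT.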"}, "[26]": {"test": "Cell Viability - LYMP1-002 - Assay at 16 hr (AID 948)", "procedure,_shortened": "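ATP luminescence (CellTiter-Glo) was measured after 16 hr compound exposure at 37 C of 2500 lymphoblastoid LYMP1-002 cells per well. Concentration-response curves were fitted with the Hill equation to give AC50.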"}, "[27]": {"test": "MultiTox-Fluor Cytotoxicity Assay - LYMP1-002 - Dead Cells (AID 960); note: nearly all actives have a fitted effect of over 60% in size", "procedure,_shortened": "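Concentration-dependent increases in membrane-leaked protease activity are quantified in LYMP1-002 cells after 16 hr treatment; values are normalized against DMSO and tetraoctylammonium bromide (15 uM) controls and AC50 derived by Hill modeling.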"}, "[28]": {"test": "MultiTox-Fluor Cytotoxicity Assay - LYMP1-003 - Dead Cells (AID 961); note: nearly all actives have a fitted effect of over 70% in size", "procedure,_shortened": "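LYMP1-003 human lymphoblastoid cells (2500/well) exposed to compound 16 h at 37 C in complete medium; dead-cell protease read with bis-AAF-R110 fluorescence (Ex/Em 485/520) after 60 min at room temperature. Normalized to DMSO and 15 uM tetraoctylammonium bromide; AC50 from Hill fit.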"}, "[29]": {"test": "MultiTox-Fluor Cytotoxicity Assay - LYMP1-003 - Live Cells (AID 962);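 note: cytotoxic hits lower the live-cell protease signal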", "procedure,_shortened": "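Human lymphoblastoid line LYMP1-003 in complete culture medium, treated 16 hr with titrated compounds. Viable cells quantified via cell-permeant GF-AFC substrate fluorescence; AC50 derived by Hill fitting.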"}, "[30]": {"test": "Cell Viability - LYMP1-003 - Assay at 24 hr (AID 963)", "procedure,_shortened": "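The lymphoblastoid line was treated with titrated compounds for 24 hours, and viable cell number estimated from luciferase-based ATP luminescence.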"}},
  "note": "Several values for one entry are separate records, joined by “and”; a condition that tells them apart may be missing. Equal values may be shown once. Unmarked numbers belong to inactive results. Results filed as inconclusive are left out. Where a call stands in place of a potency, no number is given. Activity calls are given as the source filed them. Unless noted, calls come from the whole dose curve; as a rule, active = well fitted curve in the direction sought with a large enough effect; inconclusive = small, poorly fitted or top-dose-only effect, or another doubt; inactive = no such curve, though single readings can be large; an effect the other way counts as inactive or inconclusive.",
  "data": [
    {"smiles": "C[C@H]1CCCC(=O)CCC/C=C/c2cc(O)cc(O)c2C(=O)O1", "values": [
      {"measurement": "Potency", "setting": "[1]", "result": "> 92", "unit": "µM"},
      {"measurement": "Potency", "setting": "[2]", "result": "31.1 µM (active) and 40.2 µM (active)"},
      {"measurement": "Potency", "setting": "[3]", "result": "> 92", "unit": "µM"},
      {"measurement": "Potency", "setting": "[4]", "result": "> 92", "unit": "µM"},
      {"measurement": "Potency", "setting": "[5]", "result": "59.8 µM (active)"},
      {"measurement": "outcome", "setting": "[6]", "result": "inactive"},
      {"measurement": "activity change, negative = cytotoxicity", "setting": "[7]", "result": "-95.8% (active) and -87.8% (active)"},
      {"measurement": "activity change, negative = cytotoxicity", "setting": "[8]", "result": "-105% (active)"},
      {"measurement": "Potency", "setting": "[9]", "result": "inactive"},
      {"measurement": "Potency", "setting": "[10]", "result": "12.6 µM (active) and 31.6 µM (active)"},
      {"measurement": "activity change, negative = cytotoxicity", "setting": "[11]", "result": "-28.2% [at 91.7 µM]"},
      {"measurement": "outcome", "setting": "[12]", "result": "inactive"},
      {"measurement": "caspase-3 activation", "setting": "[13]", "result": "17.6% and 19.1%"},
      {"measurement": "outcome", "setting": "[14]", "result": "inactive"},
      {"measurement": "outcome", "setting": "[15]", "result": "inactive"},
      {"measurement": "outcome", "setting": "[16]", "result": "inactive"},
      {"measurement": "outcome", "setting": "[17]", "result": "inactive"},
      {"measurement": "outcome", "setting": "[18]", "result": "inactive"},
      {"measurement": "outcome", "setting": "[19]", "result": "inactive"},
      {"measurement": "outcome", "setting": "[20]", "result": "inactive"},
      {"measurement": "outcome", "setting": "[21]", "result": "inactive"},
      {"measurement": "outcome", "setting": "[22]", "result": "inactive"},
      {"measurement": "caspase-3 activation", "setting": "[23]", "result": "5.71% [at 91.7 µM] and 9.28% [at 91.7 µM]"},
      {"measurement": "Potency", "setting": "[24]", "result": "316 nM (active) and 398 nM (active)"},
      {"measurement": "Potency", "setting": "[25]", "result": "inactive"},
      {"measurement": "Potency", "setting": "[26]", "result": "inactive"},
      {"measurement": "Potency", "setting": "[27]", "result": "inactive"},
      {"measurement": "Potency", "setting": "[28]", "result": "inactive"},
      {"measurement": "Potency", "setting": "[29]", "result": "inactive"},
      {"measurement": "Potency", "setting": "[30]", "result": "inactive"}
    ]}
  ]
}
